# What was measured:
# [1] = molecular target: Tyrosine-protein kinase Lyn (Homo sapiens) (UniProt P07948); conditions: at 1 µM
# [2] = molecular target: Tyrosine-protein kinase Lyn (Homo sapiens) (UniProt P07948); conditions: at 10 µM
# [3] = molecular target: Mitogen-activated protein kinase 3 (Homo sapiens) (UniProt P27361); conditions: at 1 µM
# [4] = molecular target: Mitogen-activated protein kinase 3 (Homo sapiens) (UniProt P27361); conditions: at 10 µM
# [5] = molecular target: MAP kinase-activated protein kinase 2 (Homo sapiens) (UniProt P49137); conditions: at 1 µM
# [6] = molecular target: MAP kinase-activated protein kinase 2 (Homo sapiens) (UniProt P49137); conditions: at 10 µM
# [7] = molecular target: Serine/threonine-protein kinase MARK1 (Homo sapiens) (UniProt Q9P0L2); conditions: at 1 µM
# [8] = molecular target: Serine/threonine-protein kinase MARK1 (Homo sapiens) (UniProt Q9P0L2); conditions: at 10 µM
# [9] = molecular target: Dual specificity mitogen-activated protein kinase kinase 1 (Homo sapiens) (UniProt Q02750); conditions: at 1 µM
# [10] = molecular target: Dual specificity mitogen-activated protein kinase kinase 1 (Homo sapiens) (UniProt Q02750); conditions: at 10 µM
# [11] = molecular target: Maternal embryonic leucine zipper kinase (Homo sapiens) (UniProt Q14680); conditions: at 1 µM
# [12] = molecular target: Maternal embryonic leucine zipper kinase (Homo sapiens) (UniProt Q14680); conditions: at 10 µM
# [13] = molecular target: Misshapen-like kinase 1 (Homo sapiens) (UniProt Q8N4C8); conditions: at 1 µM
# [14] = molecular target: Misshapen-like kinase 1 (Homo sapiens) (UniProt Q8N4C8); conditions: at 10 µM
# [15] = molecular target: Tyrosine-protein kinase Lck (Homo sapiens) (UniProt P06239); conditions: at 10 µM
# [16] = molecular target: Mitogen-activated protein kinase 1 (Homo sapiens) (UniProt P28482); conditions: at 10 µM
# [17] = molecular target: Mitogen-activated protein kinase 1 (Homo sapiens) (UniProt P28482); conditions: at 1 µM
# [18] = molecular target: MAP kinase-activated protein kinase 3 (Homo sapiens) (UniProt Q16644); conditions: at 10 µM
# Maternal embryonic leucine zipper kinase (Homo sapiens), sequence (Q14680 whole entry, looked up): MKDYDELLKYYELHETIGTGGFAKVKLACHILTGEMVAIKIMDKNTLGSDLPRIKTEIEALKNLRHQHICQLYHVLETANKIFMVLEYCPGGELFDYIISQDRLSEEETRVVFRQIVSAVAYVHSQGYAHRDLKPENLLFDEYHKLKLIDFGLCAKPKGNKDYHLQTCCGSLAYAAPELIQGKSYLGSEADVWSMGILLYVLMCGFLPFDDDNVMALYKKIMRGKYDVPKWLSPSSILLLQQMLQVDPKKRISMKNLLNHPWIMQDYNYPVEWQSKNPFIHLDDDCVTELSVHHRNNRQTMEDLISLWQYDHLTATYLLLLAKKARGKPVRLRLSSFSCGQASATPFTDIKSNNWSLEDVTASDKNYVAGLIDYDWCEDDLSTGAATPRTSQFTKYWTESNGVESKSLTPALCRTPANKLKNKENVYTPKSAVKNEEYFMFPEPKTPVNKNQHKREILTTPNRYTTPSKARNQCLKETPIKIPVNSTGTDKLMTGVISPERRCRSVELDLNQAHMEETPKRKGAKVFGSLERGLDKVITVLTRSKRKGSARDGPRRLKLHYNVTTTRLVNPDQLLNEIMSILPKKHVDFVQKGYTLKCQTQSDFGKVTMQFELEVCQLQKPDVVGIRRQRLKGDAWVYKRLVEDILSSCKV
# Misshapen-like kinase 1 (Homo sapiens), sequence (Q8N4C8 whole entry, looked up): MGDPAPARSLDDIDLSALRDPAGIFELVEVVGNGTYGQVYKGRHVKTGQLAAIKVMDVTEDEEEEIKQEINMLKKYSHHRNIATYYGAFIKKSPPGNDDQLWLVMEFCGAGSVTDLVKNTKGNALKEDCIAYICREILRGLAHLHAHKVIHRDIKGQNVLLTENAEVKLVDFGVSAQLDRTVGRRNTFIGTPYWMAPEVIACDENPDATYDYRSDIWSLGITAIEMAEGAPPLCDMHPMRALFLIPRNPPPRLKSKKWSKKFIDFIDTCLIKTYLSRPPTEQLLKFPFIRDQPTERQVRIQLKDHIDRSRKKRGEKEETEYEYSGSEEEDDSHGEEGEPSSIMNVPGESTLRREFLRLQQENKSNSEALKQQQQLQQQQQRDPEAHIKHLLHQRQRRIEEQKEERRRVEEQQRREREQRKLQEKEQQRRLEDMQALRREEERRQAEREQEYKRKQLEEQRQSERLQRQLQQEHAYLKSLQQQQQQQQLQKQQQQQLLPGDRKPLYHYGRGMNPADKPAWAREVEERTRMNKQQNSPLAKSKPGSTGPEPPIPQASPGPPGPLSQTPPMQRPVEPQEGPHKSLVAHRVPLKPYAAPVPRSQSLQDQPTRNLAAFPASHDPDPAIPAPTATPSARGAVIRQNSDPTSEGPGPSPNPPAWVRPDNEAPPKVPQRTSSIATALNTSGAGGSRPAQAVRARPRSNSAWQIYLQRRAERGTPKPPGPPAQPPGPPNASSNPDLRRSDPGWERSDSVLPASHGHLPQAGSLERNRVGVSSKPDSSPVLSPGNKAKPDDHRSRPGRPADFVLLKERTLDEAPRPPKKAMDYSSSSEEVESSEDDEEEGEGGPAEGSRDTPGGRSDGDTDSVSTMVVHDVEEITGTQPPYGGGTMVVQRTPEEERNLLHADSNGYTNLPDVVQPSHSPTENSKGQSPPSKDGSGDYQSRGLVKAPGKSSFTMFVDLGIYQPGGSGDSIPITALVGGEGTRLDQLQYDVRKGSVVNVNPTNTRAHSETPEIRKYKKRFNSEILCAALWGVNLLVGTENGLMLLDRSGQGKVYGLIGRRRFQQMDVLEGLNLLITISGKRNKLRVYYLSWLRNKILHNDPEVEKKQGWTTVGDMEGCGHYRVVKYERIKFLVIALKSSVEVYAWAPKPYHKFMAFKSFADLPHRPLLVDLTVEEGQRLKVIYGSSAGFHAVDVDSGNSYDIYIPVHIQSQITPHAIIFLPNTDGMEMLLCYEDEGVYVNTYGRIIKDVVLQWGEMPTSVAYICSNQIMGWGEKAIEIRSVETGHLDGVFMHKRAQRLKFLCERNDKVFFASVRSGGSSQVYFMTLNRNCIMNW
# Dual specificity mitogen-activated protein kinase kinase 1 (Homo sapiens), sequence (Q02750 whole entry): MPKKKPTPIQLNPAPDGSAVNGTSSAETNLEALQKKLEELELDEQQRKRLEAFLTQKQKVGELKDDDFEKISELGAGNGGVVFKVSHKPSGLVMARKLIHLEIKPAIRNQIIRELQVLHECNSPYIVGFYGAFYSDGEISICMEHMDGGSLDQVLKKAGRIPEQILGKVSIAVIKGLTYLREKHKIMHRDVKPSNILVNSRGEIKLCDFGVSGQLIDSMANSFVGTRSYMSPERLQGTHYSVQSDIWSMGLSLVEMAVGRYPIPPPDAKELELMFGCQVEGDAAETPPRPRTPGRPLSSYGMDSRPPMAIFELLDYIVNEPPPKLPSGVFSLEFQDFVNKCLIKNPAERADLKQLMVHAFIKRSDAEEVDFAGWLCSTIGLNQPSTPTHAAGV
# Mitogen-activated protein kinase 1 (Homo sapiens), sequence (P28482 whole entry): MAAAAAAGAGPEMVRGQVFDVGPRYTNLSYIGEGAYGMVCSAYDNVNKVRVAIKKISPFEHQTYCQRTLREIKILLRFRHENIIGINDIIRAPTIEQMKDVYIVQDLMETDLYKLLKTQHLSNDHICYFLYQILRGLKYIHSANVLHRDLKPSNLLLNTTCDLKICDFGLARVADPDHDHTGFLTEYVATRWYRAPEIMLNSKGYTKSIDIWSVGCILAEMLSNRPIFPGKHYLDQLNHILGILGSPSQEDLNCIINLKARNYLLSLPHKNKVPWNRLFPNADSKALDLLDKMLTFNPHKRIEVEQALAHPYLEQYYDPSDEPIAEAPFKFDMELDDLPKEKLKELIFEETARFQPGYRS
# Serine/threonine-protein kinase MARK1 (Homo sapiens), sequence (Q9P0L2 whole entry, looked up): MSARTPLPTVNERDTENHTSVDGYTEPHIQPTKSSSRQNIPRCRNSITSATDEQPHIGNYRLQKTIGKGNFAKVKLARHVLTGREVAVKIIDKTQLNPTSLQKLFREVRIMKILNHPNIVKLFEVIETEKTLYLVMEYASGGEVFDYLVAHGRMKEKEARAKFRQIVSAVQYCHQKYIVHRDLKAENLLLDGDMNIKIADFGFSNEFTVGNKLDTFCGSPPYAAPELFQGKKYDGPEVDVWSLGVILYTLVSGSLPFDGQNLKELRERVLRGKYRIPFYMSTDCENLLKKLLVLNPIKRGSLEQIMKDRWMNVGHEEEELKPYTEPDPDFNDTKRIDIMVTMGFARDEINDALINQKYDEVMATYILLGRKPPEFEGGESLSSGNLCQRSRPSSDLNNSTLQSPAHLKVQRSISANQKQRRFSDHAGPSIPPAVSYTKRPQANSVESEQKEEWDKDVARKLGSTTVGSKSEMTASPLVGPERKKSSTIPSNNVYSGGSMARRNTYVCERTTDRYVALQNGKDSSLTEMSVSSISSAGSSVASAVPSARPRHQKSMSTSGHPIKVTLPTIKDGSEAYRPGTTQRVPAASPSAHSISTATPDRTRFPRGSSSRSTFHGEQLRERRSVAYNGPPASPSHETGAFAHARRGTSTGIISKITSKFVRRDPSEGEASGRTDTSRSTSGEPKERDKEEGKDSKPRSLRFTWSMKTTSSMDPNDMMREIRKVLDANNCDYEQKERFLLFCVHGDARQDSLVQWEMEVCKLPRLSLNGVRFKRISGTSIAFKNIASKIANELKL
# MAP kinase-activated protein kinase 2 (Homo sapiens), sequence (P49137 whole entry, looked up): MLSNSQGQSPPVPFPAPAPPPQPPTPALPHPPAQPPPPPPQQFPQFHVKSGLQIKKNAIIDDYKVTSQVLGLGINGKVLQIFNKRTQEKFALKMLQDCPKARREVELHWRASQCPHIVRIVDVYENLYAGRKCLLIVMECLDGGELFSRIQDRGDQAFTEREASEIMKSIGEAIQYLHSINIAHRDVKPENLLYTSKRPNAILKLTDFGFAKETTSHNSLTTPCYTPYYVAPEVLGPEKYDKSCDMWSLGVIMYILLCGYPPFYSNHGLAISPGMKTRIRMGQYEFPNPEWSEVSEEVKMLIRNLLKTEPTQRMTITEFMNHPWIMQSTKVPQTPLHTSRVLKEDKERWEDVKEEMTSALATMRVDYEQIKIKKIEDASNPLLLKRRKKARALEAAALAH
# Tyrosine-protein kinase Lyn (Homo sapiens), sequence (P07948 2-512 limits assumed): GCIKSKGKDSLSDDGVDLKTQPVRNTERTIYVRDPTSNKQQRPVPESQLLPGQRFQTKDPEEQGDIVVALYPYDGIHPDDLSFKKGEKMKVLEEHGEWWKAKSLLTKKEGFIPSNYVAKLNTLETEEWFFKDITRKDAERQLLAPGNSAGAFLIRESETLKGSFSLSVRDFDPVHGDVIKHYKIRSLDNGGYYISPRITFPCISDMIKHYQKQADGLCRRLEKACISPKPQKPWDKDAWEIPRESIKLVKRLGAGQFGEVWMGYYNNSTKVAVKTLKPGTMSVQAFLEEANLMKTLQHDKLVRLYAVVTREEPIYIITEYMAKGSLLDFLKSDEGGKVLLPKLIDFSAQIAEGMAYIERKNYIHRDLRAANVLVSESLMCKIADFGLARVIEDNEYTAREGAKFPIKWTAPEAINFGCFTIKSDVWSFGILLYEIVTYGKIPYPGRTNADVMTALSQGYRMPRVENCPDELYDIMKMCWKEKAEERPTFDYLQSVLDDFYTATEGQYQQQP
# Mitogen-activated protein kinase 3 (Homo sapiens), sequence (P27361 whole entry): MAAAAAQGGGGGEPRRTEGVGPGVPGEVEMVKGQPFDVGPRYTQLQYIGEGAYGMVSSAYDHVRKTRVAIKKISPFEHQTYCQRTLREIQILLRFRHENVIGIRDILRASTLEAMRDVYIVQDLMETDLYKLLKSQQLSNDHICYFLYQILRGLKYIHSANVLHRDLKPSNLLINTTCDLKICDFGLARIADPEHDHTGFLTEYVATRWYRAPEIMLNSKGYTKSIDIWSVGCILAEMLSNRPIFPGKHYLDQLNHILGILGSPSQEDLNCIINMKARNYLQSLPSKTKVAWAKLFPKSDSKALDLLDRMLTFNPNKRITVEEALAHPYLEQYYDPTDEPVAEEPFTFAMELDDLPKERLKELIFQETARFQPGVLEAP
Compound,residual activity [1] [%],residual activity [2] [%],residual activity [3] [%],residual activity [4] [%],residual activity [5] [%],residual activity [6] [%],residual activity [7] [%],residual activity [8] [%],residual activity [9] [%],residual activity [10] [%],residual activity [11] [%],residual activity [12] [%],residual activity [13] [%],residual activity [14] [%],residual activity [15] [%],residual activity [16] [%],residual activity [17] [%],residual activity [18] [%]
CC(C)(C)c1nc2c3ccc(F)cc3c3c(=O)[nH]ccc3c2[nH]1,65,20,47,64,79,62,29,14,66,20,2,2,81,78,,,,
COc1ccc(COc2ccc(Cc3cnc(N)nc3N)cc2OC)cc1,,,100,76,,,,71,,,,,,,77,,,
CC(C)[C@H](CO)Nc1nc(Nc2cc(N)cc(Cl)c2)c2ncn(C(C)C)c2n1,9,-1,91,82,89,117,92,38,,,,,,73,,66,,
Oc1cccc(-c2nc(N3CCOCC3)c3oc4ncccc4c3n2)c1,99,57,83,87,81,,,,,,74,88,,,,119,122,
CN(C)S(=O)(=O)c1ccc2c(c1)/C(=C/c1cc3c([nH]1)CCCC3)C(=O)N2,3,0,,88,81,92,24,17,,83,,95,124,97,,,,92
CCOC(=O)c1c(C)[nH]c(/C=C2\C(=O)Nc3ccccc32)c1C,50,26,81,91,,,89,87,,,77,97,86,75,,96,100,95
Nc1ncnc2c1cnn2-c1ccccc1,95,82,82,80,92,,89,88,,79,95,73,,99,,95,,92
NC(=O)Nc1sc(-c2ccc(F)cc2)cc1C(N)=O,16,1,80,,92,83,57,17,44,34,72,24,81,47,,67,108,86
O=C(Nc1nc2ccccc2n1CCN1CCOCC1)c1cccc([N+](=O)[O-])c1,,87,,,,,80,81,66,81,65,45,,,,,,84
COc1ccc(Cl)cc1NC(=O)Nc1cc(C)nc2ccccc12,89,87,,,80,,86,77,75,86,88,89,,,,,,
NC(=O)c1ccc(-c2nc(-c3ccc4c(c3)OCCO4)c(-c3ccccn3)[nH]2)cc1,83,,96,,,,96,89,,,73,70,,,,,,
Cn1c2ccccc2c2c3c(c4c5ccccc5n(CCC#N)c4c21)CNC3=O,21,9,52,,,,4,5,36,34,9,4,21,16,,44,48,77
COc1cc2c(cc1OC)-c1n[nH]c(Nc3cccc(F)c3)c1C2,6,6,,76,75,,73,48,108,,47,11,74,42,,103,103,99
N#Cc1c(NC(=O)c2cccc3ccccc23)sc2c1CCCC2,90,62,,,,,100,92,,,87,91,95,93,,92,,88
O=c1cc(N2CCOCC2)oc2c(-c3ccccc3)cccc12,,74,78,73,,,,,,,,72,,,,,,
O=C(Nc1ccc(Cl)cc1)c1ccccc1NCc1ccncc1,30,2,77,80,,,,,,,75,,,,,,,
Nc1nccc(-c2c(-c3ccc(F)cc3)ncn2C2CCNCC2)n1,50,6,,35,,,,,,119,71,27,,,,,,
Nc1n[nH]c2nc3ccccc3nc12,75,67,,,,,75,74,87,85,97,70,,,,,123,94
N#C/C(=C\c1ccc(O)c(O)c1)C(=O)NCc1ccccc1,,70,77,65,85,77,85,88,,,80,72,,84,,,,
N#C/C(=C1/Nc2ccccc2S1)c1ccnc(NCCc2cccnc2)n1,,15,,,,,,,,,74,50,96,72,,,,68
CCOc1nc(NC(=O)Cc2cc(OC)ccc2OC)cc(N)c1C#N,69,59,,,,,,,,,,,,,,,,

# Source: ChEMBL document CHEMBL2218924, “A broad activity screen in support of a chemogenomic map for kinase signalling research and drug discovery” (Biochem J, 2013)
